Screening data as filed in PubChem BioAssay.
Compounds with a hit are over-represented: about 7.9% of the library has one in this group of screens.
Lassa entry inh: inhibitors of Lassa virus binding or cell entry; Lassa virus pseudotype entry inhibition, cell reporter; Potency, µM (series often up to 37.9 µM), inactives show top-dose activity change, negative = inhibition, most hits filed as inhibitors; 1.2% of 300,000 active; calls by dose curve; tested in HEK293 cells; note: potency is the fitted concentration of half-maximal effect; nearly all actives have a fitted effect of over 50% in size
HCV inh: blocks hepatitis C virus; Potency, µM (titrated, usually from 41.8 µM), for the others: top-dose activity change, negative = inhibition, usual class: inhibitors; 3.4% of 340,000 active; Huh7.5.1 HCVcc-Cre infection, luciferase reporter, 44 h; AID 651820; active = well fitted inhibition curve with a large enough effect; inconclusive = small, poorly fitted or top-dose-only effect, or another doubt; inactive = no such curve, though single readings can be large or run the other way; note: potency is the fitted concentration of half-maximal effect
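A cell-based infection assay in which seeded cells (1,000 per well) receive test compound after 4 h, are inoculated with HCVcc-Cre at approximately 0.5 moi, and are incubated 44 h before luminescence detection.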
HCMV inh: human cytomegalovirus inhibition | HFF cells, HCMV-luciferase reporter, 72 h; stronger effect = lower value | activity change, negative = inhibition, % at 57.5 µM | 4.5% of 410,000 active | AID 1259415; in the data active = activity change below about -60%; inconclusive = no clear call, values can overlap the other calls; inactive = above about -39%
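Steps: HFFs plated, 16 h 37C; compounds added; HCMV-luciferase added to MOI 1 PFU/cell; 72 h 37C; OneGlo reagent, 5 min room temperature; luminescence read, normalized to controls.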
FMDV antiviral: blocks foot and mouth disease virus | FMDV antiviral cell-based qHTS | Potency, µM (highest dose often 57.9 µM), without a hit: at the top dose activity change, negative = inhibition, actives largely listed as inhibitors | 1.2% of 410,000 active; calls by dose curve; tested in HEK293T cells; note: read-out not given here; potency is the fitted concentration of half-maximal effect; nearly all actives have a fitted effect of over 45% in size
MARV entry inh: Marburg virus entry inhibition; Marburg virus pseudotyped entry inhibition, cell reporter; Potency, µM (series often up to 37.8 µM), inactives show top-dose activity change, negative = inhibition, usual class: inhibitors; 1.8% of 300,000 active; AID 540276; calls by dose curve; tested in HEK293 cells; note: potency is the fitted concentration of half-maximal effect
An asterisk follows results filed as active; u = inconclusive; x = no result shown; + = active, no number; [ ] = dose if it differs, or a comment. % is set by controls: 0 for no effect and ±100 for the full control effect.

SMILES | Lassa entry inh | HCV inh | HCMV inh | FMDV antiviral | MARV entry inh
COc1ccc(NC(=O)OCCn2c([N+](=O)[O-])cnc2C)cc1 | 12.7% | 10.0% | 41.9 | 3.7% | u
CCC(C)Sc1cc(-c2nc3ccc(C)cn3c2NCc2ccccc2)ccc1OC (stereo not drawn) | x | 10µM* | -76.7* | 15.8µM* | x
c1ccc2c(c1)OC(CCCN1CCCCC1)c1ccccc1S2 (stereo not drawn) | -16.8% | 25.1µM* | -28.7 | -20.7% | u
Cc1cccc(NC(=O)Nc2cccc(C#N)c2)n1 | x | u | -24.8 | 41.5% | x
CCc1ccc(NC(=O)CCc2ccc(CC)o2)cc1 | 5.9%[46.1 µM] | -11.3% | 13.1 | 12.8% | -0.4%[46.1 µM]
COc1cc(/C=N/NC(=O)c2ccc(COc3cc(C)ccc3C(C)C)cc2)cc(OC)c1O | u | u | -87.8* | u | u
CCOCCCn1c(SCC(=O)NCCCOC)nc2c(sc3ccccc32)c1=O | -21.4%[46.1 µM] | x | 6.3 | -2.7% | x
CC(=O)C1=C(c2ccccc2)N(C(C)=O)n2c(nnc2C2CCCCC2)S1 | u | x | -95.3* | -27.4% | x
O=C(c1ccc(Cn2c(=S)[nH]c3ccccc3c2=O)cc1)N1CCN(c2ccccn2)CC1 | u | 11.2µM* | -65.3* | u | u
CC1CCN(CCCNC(=O)C2CC(=O)N(CCc3ccccc3)C2)CC1 (stereo not drawn) | x | 18.9% | -2.4 | -10.6% | x
Cc1ccc(S(=O)(=O)c2nc(S(C)(=O)=O)sc2N2CCN(C)CC2)cc1 | x | -9.3% | -103.8* | -2.1% | x
CCOc1ccc(CNC(=O)c2ccc(NC(=O)N3CCSc4ncccc43)cc2)cc1OC | 1.4%[46.1 µM] | x | 0.0 | -22.0% | x
Cc1[nH]c2ccccc2c1/C=N/NC(=O)c1cc(-c2cccs2)[nH]n1 | -20.7% | 11.2µM* | u | -7.2% | -35.9%
Cc1ccc(-c2nn(-c3ccccc3)cc2C(=O)Nc2cccc(S(=O)(=O)NC3=NCCC3)c2)cc1 | x | x | 19.0 | 68.0% | x
O=C1[C@H]2[C@H]3[C@H](O)[C@H](O)C/C(=N\OCc4ccccc4)[C@H]3CC[C@H]2C(=O)N1Cc1ccc2c(c1)OCO2 | x | x | x | x | -37.8%[14.2 µM]
CCCCCCn1c(-c2cccs2)n[nH]c1=S | -4.9%[46.1 µM] | 0.5% | -80.3* | 22.0% | -25.6%[46.1 µM]
COC(=O)CC1Oc2ccccc2-n2cc(-c3ccc(C)cc3)nc21 (stereo not drawn) | u | x | -4.5 | 1.0% | u
COc1cc(C2c3cc4c(cc3CC3COC(=O)N32)OCO4)cc(OC)c1OC (stereo not drawn) | u | -10.3% | -88.3* | -7.9% | u
COC(=O)CSc1nnc([C@H](Cc2ccccc2)NC(=O)OC(C)(C)C)o1 | 5.4% | 14.9% | -8.6 | -0.2% | -0.3%
Cc1ccc(CNC(=O)CN(c2cc(C)cc(C)c2)S(=O)(=O)c2c(C)noc2C)cc1 | 10.3%[46.1 µM] | x | -5.9 | -11.1% | 4.2%[46.1 µM]
Cc1ncc2c(c1CNS(=O)(=O)N(C)C)CCN(C(=O)c1ccc(F)cc1Cl)C2 | x | x | x | 8.9% | x
O=c1[nH]c2ccccc2n1C1CCN(C(c2cccc3ccccc23)c2nnnn2-c2ccc3c(c2)OCCO3)CC1 (stereo not drawn) | x | x | -75.6* | u | x
CC(C)NC(=O)C1CCC(Cn2c(=O)c3sccc3n(CC(=O)N3CCCC3)c2=O)CC1 (stereo not drawn) | -23.2%[46.1 µM] | x | -89.2* | 5.0% | x
CCC(=O)C1=C(c2ccc(OC)c(OC)c2)N(C(=O)CC)n2c(nnc2-c2ccc(C)cc2)S1 | u | x | 34.4 | -10.6% | x
CCc1nn2cc(C(=O)c3cc(Cl)ccc3O)cnc2c1-c1ccc(F)cc1 | u | u | -70.1* | u | -1.8%
SMILES | Lassa entry inh | HCV inh | HCMV inh | FMDV antiviral | MARV entry inh
O=C(NC1CCCc2c1cnn2-c1ccccc1F)c1ccccn1 (stereo not drawn) | x | u | -97.8* | -20.8% | x
O=C(Nc1cccc(S(=O)(=O)NC2=NCCC2)c1)c1cn(-c2ccccc2)nc1-c1ccc(F)cc1 | x | 11.2µM* | 2.1 | 25.5% | x
COc1ccc(/C=C/C(=O)c2ccccc2)cc1COc1ccccc1F | -29.1% | u | -8.2 | 20µM* | u
CCCCNc1nc(-c2ccccc2)nc(-n2ccnc2)n1 | -5.9% | 3.55µM* | -15.9 | 1.1% | u
O=C1c2ccc(-c3nc4ccccc4o3)cc2C(=O)N1Cc1ccccc1 | -1.0% | -11.1% | -105.1* | 4.3% | 12.4%
Cc1ccccc1C(=O)NC(C)c1nnc2n1CCN(Cc1ccnc3ccccc13)CC2 (stereo not drawn) | x | x | x | 4.9% | x
CC1CC2(CCCC2)Nc2ccc(F)cc21 (stereo not drawn) | x | 12.0% | u | -11.5% | x
COc1ccc(C(=O)N[C@H]2CC[C@@]34CCCN3C(=O)CCC[C@H]4[C@H]2Cc2ccccc2)cc1 | x | x | -3.2 | x | x
